# Data taken from ChEMBL document CHEMBL3988442, “University of Dundee, Small-Polar-MMV Screening Library” (2021).
# Legend:
# [1] = molecular target: T1, Aspartate--tRNA(Asp/Asn) ligase (Mycobacterium tuberculosis (strain ATCC 25618 / H37Rv)) (UniProt P9WFW3); assay: Assay for Asp RNA synthetase-1 from Mycobacterium tuberculosis; assay type: functional; design: scale not given: direction of the effect not stated beside the values; settings: 30 µM; further: in the data most compounds retested in dose-response had high values
# T1 sequence (whole entry): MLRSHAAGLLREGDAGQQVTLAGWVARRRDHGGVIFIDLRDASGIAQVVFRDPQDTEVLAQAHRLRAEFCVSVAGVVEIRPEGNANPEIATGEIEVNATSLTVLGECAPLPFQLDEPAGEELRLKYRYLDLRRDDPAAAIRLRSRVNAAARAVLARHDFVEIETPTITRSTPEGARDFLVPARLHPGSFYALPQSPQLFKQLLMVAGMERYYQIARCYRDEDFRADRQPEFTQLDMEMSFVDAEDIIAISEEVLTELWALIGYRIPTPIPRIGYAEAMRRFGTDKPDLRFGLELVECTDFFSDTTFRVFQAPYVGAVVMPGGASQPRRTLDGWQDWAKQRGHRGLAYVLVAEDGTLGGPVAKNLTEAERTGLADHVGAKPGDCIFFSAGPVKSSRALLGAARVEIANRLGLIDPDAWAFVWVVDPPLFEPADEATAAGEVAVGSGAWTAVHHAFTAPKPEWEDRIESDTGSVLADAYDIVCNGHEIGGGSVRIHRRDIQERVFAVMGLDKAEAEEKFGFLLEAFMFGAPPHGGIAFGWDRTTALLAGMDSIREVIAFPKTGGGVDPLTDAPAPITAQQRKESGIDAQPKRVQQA
# [2] = molecular target: Shiga toxin 2 (Escherichia coli O157:H7) (UniProt P09385+P09386); assay: E. coli 0.157:H7 Shiga Toxin SOP - stx2 screening assay; assay type: functional; design: scale not given: direction of the effect not stated beside the values; settings: 30 µM
Structure (SMILES),Percent Effect [1] [%],Percent Effect [2] [%]
Cc1nc(CN2CCN(Cc3nccn3C)CC2)no1,-3.87,6.4
COc1cccc(CN(C)C(=O)CCC(=O)c2ccc(Cl)cc2)c1OC,-1.19,-1.09
Cc1ccc(C)n1-c1ccc(C(=O)NCCNc2ncccn2)cc1,5.76,7.86
Cc1ccc(C(=O)N2CCC3(CC2)CCN(CCN(C)C)C3=O)cn1,-4,-1.78
Cc1cnn(C(C)C2CC2)c1NC(=O)c1ccncc1 (centres undefined),4.07,1.34
O=C1[C@H]2CC[C@H](CN(S(=O)(=O)c3ccccc3)C2)N1Cc1cscn1,1.23,-25.8
O=S(=O)(CCNCc1cccc2c1OCCO2)N1CCOCC1,-2.82,-39
O=C(NC1CCC1)[C@@H]1CCO[C@@H]2CCN(CCc3ccccc3)C[C@H]21,-2.94,-26.8
Cc1c(C)n(Cc2ccncc2)c2nc3c(c(N)c12)CCCCC3,4.67,-41.4
O=S(=O)(NCC1CCOc2ccccc2C1)N1CCOCC1 (centres undefined),6.99,-16
CS(=O)(=O)NCc1cnc2n1CCN(Cc1ccsc1)CC2,-2.39,-23.6
CN(C)S(=O)(=O)N1CCC2(COCc3cnc(-c4ccccc4)nc32)C1 (centres undefined),-4.48,-12.6
Cc1cnc(C(=O)N2CCCN(Cc3csc(C)n3)CC2)cn1,-0.524,-41.5
O=C(COc1coc(CN2CCCCC2)cc1=O)NCc1ccccc1,10.2,-39.3
Cc1nc(CCC(=O)NC2CCC2)cc(C2CCNCC2)n1,1.96,-6.49
CC(=O)N1CCN(c2cc(-c3ccccc3)nc3c(C)c(C)nn23)CC1,2.46,-33.1
COc1cccn(CC(=O)N(C)CCOc2cc(C)cc(C)c2)c1=O,38.9,-20.3
